This passage reports residual activity results from ChEMBL document CHEMBL2218924, “A broad activity screen in support of a chemogenomic map for kinase signalling research and drug discovery” (Biochem J, 2013).

A word on the residual activity: it is the signal under treatment as a percentage of the control signal.

Chain of G protein-coupled receptor kinase 6 (Homo sapiens) (P43250 whole entry, looked up): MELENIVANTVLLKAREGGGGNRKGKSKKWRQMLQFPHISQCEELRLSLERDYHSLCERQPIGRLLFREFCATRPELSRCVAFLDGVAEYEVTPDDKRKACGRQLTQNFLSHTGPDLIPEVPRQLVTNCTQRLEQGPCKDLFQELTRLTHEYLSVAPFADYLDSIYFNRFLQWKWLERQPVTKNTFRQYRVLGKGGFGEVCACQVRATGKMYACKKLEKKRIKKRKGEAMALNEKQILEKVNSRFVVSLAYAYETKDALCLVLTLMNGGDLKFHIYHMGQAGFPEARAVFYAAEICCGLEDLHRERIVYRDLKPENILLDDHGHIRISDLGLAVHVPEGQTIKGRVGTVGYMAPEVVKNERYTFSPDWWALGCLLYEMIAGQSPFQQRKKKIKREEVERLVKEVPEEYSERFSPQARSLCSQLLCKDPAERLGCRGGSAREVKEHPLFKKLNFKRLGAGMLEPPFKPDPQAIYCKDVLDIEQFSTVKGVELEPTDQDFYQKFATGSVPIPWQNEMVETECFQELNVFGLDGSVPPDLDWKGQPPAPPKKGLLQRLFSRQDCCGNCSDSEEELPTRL

The target of one experiment is G protein-coupled receptor kinase 5 (Homo sapiens) (UniProt P34947). The note with it: at 1 µM.
Chain of G protein-coupled receptor kinase 5 (Homo sapiens) (P34947 whole entry, looked up): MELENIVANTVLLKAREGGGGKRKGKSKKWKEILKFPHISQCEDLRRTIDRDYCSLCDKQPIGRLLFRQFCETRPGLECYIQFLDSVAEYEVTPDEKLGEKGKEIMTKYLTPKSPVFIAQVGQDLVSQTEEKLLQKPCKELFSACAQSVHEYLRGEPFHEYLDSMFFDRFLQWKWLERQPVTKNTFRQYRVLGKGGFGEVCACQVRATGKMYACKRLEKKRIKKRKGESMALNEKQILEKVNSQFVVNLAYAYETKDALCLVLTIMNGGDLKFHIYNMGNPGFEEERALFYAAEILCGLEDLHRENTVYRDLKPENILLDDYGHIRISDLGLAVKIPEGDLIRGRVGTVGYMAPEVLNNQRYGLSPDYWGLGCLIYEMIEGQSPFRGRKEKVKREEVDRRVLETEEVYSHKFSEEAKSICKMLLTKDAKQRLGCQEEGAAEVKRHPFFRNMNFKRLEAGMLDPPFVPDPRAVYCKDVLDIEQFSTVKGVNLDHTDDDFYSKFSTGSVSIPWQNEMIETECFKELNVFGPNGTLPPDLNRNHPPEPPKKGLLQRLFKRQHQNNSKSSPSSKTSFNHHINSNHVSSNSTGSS
`Oc1n[nH]c2nnc(-c3c(-c4ccccc4)nn4ccccc34)cc12`: the residual activity amounted to 87%. Still for that read-out and setting: the result for `O=C1C(Cl)=C(N2C(=O)CCC2=O)C(=O)c2ccccc21` reads 98%; that for `Cc1cncc2cccc(S(=O)(=O)N3CCCN(C(=O)CN)C[C@H]3C)c12`, 98%; that for `COc1cccc(-c2cc(=O)c3ccccc3o2)c1N`, 100%. The same measure, in the same setting: the result for `COc1ccc(CNc2nc(N(CCO)CCO)nc3c2ncn3C(C)C)cc1` reads 89%; that for `O=c1c2ccccc2[nH]c(=S)n1CCN1CCC(=C(c2ccc(F)cc2)c2ccc(F)cc2)CC1`, 101%; that for `c1ccc2c(-c3ccncc3)c[nH]c2c1`, 98%.

With `Cc1cccc(-c2[nH]c(C(C)(C)C)nc2-c2ccc3c(c2)OCO3)n1`, the residual activity worked out at 105%. For the molecule `Nc1n[nH]c2nc3ccccc3nc12`, the residual activity was found to be 98%. The same measure, in the same setting: the same measure for `O=Nc1c(-c2c(O)[nH]c3ccccc23)[nH]c2ccccc12`: 92%; for `Oc1ccc(Nc2nc(-c3ccc(Cl)cc3)cs2)cc1`: 102%.

Regarding `CCN(CC)CCCCN1c2ccccc2Oc2ccc(Cl)cc21`, the residual activity is 107%. Same read-out and setting: the result for `COc1cc2ncnc(Nc3ccc(Oc4ccccc4)cc3)c2cc1OC` reads 90%; that for `CO[C@H]1C[C@@H]2CC[C@@H](C)[C@@](O)(O2)C(=O)C(=O)N2CCCC[C@H]2C(=O)O[C@H]([C@H](C)C[C@@H]2CC[C@@H](O)[C@H](OC)C2)CC(=O)[C@H](C)/C=C(\C)[C@@H](O)[C@@H](OC)C(=O)[C@H](C)C[C@H](C)/C=C/C=C/C=C/1C`, 95%.

For `CCCC(=O)Oc1ccc2[nH]c(C(=O)c3cc4ccccc4[nH]3)cc2c1`, the residual activity is 104%. The same measure, in the same setting: the same measure for `Cn1cc(/C=C2\C(=O)Nc3ccc(S(N)(=O)=O)cc32)c2ccccc21`: 62%.

A further experiment has as its target G protein-coupled receptor kinase 6 (Homo sapiens) (UniProt P43250). The settings on record: at 1 µM.
As for `Oc1n[nH]c2nnc(-c3c(-c4ccccc4)nn4ccccc34)cc12`, the residual activity is 83%.

As for `O=C1C(Cl)=C(N2C(=O)CCC2=O)C(=O)c2ccccc21`, the residual activity was 88%. For `NC(=O)c1cccc(-c2cc(Nc3ccc(OC(F)(F)F)cc3)ncn2)c1`, the residual activity came out at 94%. Same read-out and setting: the result for `O=C1NC(=O)C(c2c[nH]c3ccccc23)=C1c1c[nH]c2ccccc12` reads 98%; that for `Cc1cncc2cccc(S(=O)(=O)N3CCCN(C(=O)CN)C[C@H]3C)c12`, 84%; that for `N#Cc1c(NC(=O)c2cccc3ccccc23)sc2c1CCCC2`, 98%. On the same count and under the same terms, the result for `O=C(c1ccccc1)c1ccc(N2CCOCC2)cc1O` reads 96%; that for `COc1cccc(-c2cc(=O)c3ccccc3o2)c1N`, 99%.

`O=C1Nc2ccc(Cl)cc2/C1=C/c1cc(Cl)c(O)c(Cl)c1`: the residual activity is 90%. Take `CCOC(=O)c1c(C)[nH]c(/C=C2\C(=O)Nc3ccccc32)c1C`: the residual activity came to 98%. On to `Cc1cc(Nc2nc(-c3ccccc3)nc3ccccc23)n[nH]1`, for which the residual activity stood at 76%.

Turning to `COc1ccc(Cl)cc1NC(=O)Nc1cc(C)nc2ccccc12`, the residual activity was 98%. `COc1ccc(-c2cnc3c(-c4ccsc4)cnn3c2)cc1`: the residual activity turned out to be 99%.

Regarding `CCN(CC)C(=O)c1ccc(Nc2nc(OCC3CCCCC3)c3nc[nH]c3n2)cc1`, the residual activity came out at 97%.

For the molecule `COc1ccc(CNc2nc(N(CCO)CCO)nc3c2ncn3C(C)C)cc1`, the residual activity was found to be 95%. The same measure, in the same setting: the result for `Nc1ncnc2c1cnn2-c1ccccc1` reads 93%; that for `O=c1c2ccccc2[nH]c(=S)n1CCN1CCC(=C(c2ccc(F)cc2)c2ccc(F)cc2)CC1`, 91%. As to `c1ccc2c(-c3ccncc3)c[nH]c2c1`, the residual activity turned out to be 87%. The same measure, in the same setting: the same measure for `Cc1cccc(-c2[nH]c(C(C)(C)C)nc2-c2ccc3c(c2)OCO3)n1`: 103%; for `CCN1/C(=C/C(C)=O)Sc2ccc(OC)cc21`: 100%. Same read-out and setting: the same measure for `Nc1n[nH]c2nc3ccccc3nc12`: 93%; for `NC(=O)c1ccc(-c2nc(-c3ccc4c(c3)OCCO4)c(-c3ccccn3)[nH]2)cc1`: 95%; for `O=Nc1c(-c2c(O)[nH]c3ccccc23)[nH]c2ccccc12`: 81%. Still for that read-out and setting: the result for `N#CC(C#N)=C(N)/C(C#N)=C/c1ccc(O)cc1` reads 94%; that for `Oc1ccc(Nc2nc(-c3ccc(Cl)cc3)cs2)cc1`, 103%. With `O=C1Nc2ccccc2/C1=C1/Nc2ccccc2/C1=N\OCCC(O)CO` (stereo not drawn), the residual activity was determined as 68%. Same read-out and setting: the same measure for `CCN(CC)CCCCN1c2ccccc2Oc2ccc(Cl)cc21`: 102%; for `COc1cc2ncnc(Nc3ccc(Oc4ccccc4)cc3)c2cc1OC`: 93%. The same measure, in the same setting: the same measure for `CO[C@H]1C[C@@H]2CC[C@@H](C)[C@@](O)(O2)C(=O)C(=O)N2CCCC[C@H]2C(=O)O[C@H]([C@H](C)C[C@@H]2CC[C@@H](O)[C@H](OC)C2)CC(=O)[C@H](C)/C=C(\C)[C@@H](O)[C@@H](OC)C(=O)[C@H](C)C[C@H](C)/C=C/C=C/C=C/1C`: 89%; for `CCCC(=O)Oc1ccc2[nH]c(C(=O)c3cc4ccccc4[nH]3)cc2c1`: 93%; for `O=C(O)/C=C/c1cc(Br)c(Br)c(Br)c1Br`: 99%. The same measure, in the same setting: the result for `Cn1cc(/C=C2\C(=O)Nc3ccc(S(N)(=O)=O)cc32)c2ccccc21` reads 96%.
